Measured values from the supplement of paper PMC10849652.
Of roughly 7,900 targets only a part is listed; those with a hit were picked by preference. About 0.6% of all pairs of compound and target were hits. Values without a mark were called inactive.

Key:
Test in all cases: log2 fold change, soluble protein after heating vs DMSO (PISA); higher = thermal stabilisation; K562 cells, 10 uM, 30 min; active = over 0.2 and 3.5 SD of the protein, either way, in both replicates (recomputed)
[1] = compound: CC1=C(C=C(C=C1)NC(=O)C2=CC(=CC=C2)C(C)(C)C#N)NC3=CC4=C(C=C3)N=CN(C4=O)C
Method in brief: (§1)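 Values are thermal stability changes relative to control samples and are taken from duplicates. They are stated as log2 fold changes. Before quantification by TMTpro 16plex LC-MS/MS with equalised channel sums, K562 cells at 2×10^6 cells/mL were treated with 10 μM compound for 30 min, heated in aliquots for 3 min across 48°C-58°C, pooled, extracted in PBS with 0.5% NP-40 at 4°C, and centrifuged at 21,000xg for 90 min to give the soluble supernatant.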

[2] = compound: CC1=C(C=C(C=C1)NC(=O)C2=CC(=CC=C2)N(C)C)NC(=O)C3=CC=C(C=C3)O
Method in brief: as §1

[3] = compound: CC1=CC=C(C=C1)SC2=C3C=C(SC3=CN=C2)C(=O)N
Method in brief: as §1

[4] = compound: CC1=NC(=CC=C1)C2=C(N=C(N2)C(C)(C)C)C3=CC4=NC=CN=C4C=C3
Method in brief: as §1

[5] = compound: CCCCN(Cc1ccc(C(=O)NO)cc1)C(=O)Nc1ccccc1 [Nexturastat A]
Method in brief: as §1

[6] = compound: CCCS(=O)(=O)Nc1ccc(F)c(C(=O)c2c[nH]c3ncc(-c4ccc(Cl)cc4)cc23)c1F [vemurafenib]
Method in brief: as §1

[7] = compound: CCCS(=O)(=O)Nc1ccc(F)c(C(=O)c2c[nH]c3ncc(Cl)cc23)c1F
Method in brief: as §1

[8] = compound: CCCc1cc(C)[nH]c(=O)c1CNC(=O)c1cc(-c2ccnc(N3CCN(C)CC3)c2)cc2c1cnn2C(C)C
Method in brief: as §1

[9] = compound: CCN(CC)Cc1ccc2cc(COC(=O)Nc3ccc(C(=O)NO)cc3)ccc2c1 [givinostat]
Method in brief: as §1

[10] = compound: CCN(CCCOc1ccc2c(Nc3cc(CC(=O)Nc4cccc(F)c4)[nH]n3)ncnc2c1)CCOP(=O)(O)O [barasertib]
Method in brief: as §1

[11] = compound: CC[C@@H]1C(=O)N(C)c2cnc(Nc3ccc(C(=O)NC4CCN(C)CC4)cc3OC)nc2N1C1CCCC1
Method in brief: as §1

[12] = compound: CC[C@@H]1C(=O)N(C)c2cnc(Nc3ccc(C(=O)N[C@H]4CC[C@H](N5CCN(CC6CC6)CC5)CC4)cc3OC)nc2N1C(C)C [volasertib]
Method in brief: as §1

[13] = compound: CC[C@H](C)N1C=C(C2=C(C=C(C=C21)C3=CN=C(C=C3)N4CCNCC4)C(=O)NCC5=C(C=C(NC5=O)C)C)C
Method in brief: as §1

[14] = compound: CC[C@H](C)[C@@H](C(=O)N[C@@H]([C@@H](C)O)C(=O)N[C@@H](CC(C)C)C(=O)[C@]1(CO1)C)NC(=O)[C@H]([C@@H](C)CC)N(C)C(=O)C [epoxomicin]
Method in brief: as §1

[15] = compound: CCn1c(C(=O)N(C2CC2)C2CC2)cc2c3c(ncn3C)c(Nc3cc(C)n(C)n3)nc21
Method in brief: as §1

[16] = compound: CCn1cc(-c2ccnc3[nH]c(-c4cccc(CN(C)C)c4)cc23)c(-c2ccc(NC(=O)N(C)C)cc2)n1
Method in brief: as §1

[17] = compound: CN(C)CC(=O)Nc1ccc2[nH]c(=O)c3ccccc3c2c1
Method in brief: as §1

[18] = compound: CN(CCOC1=CC=C(C=C1)C[C@H]2C(=O)NC(=O)S2)C3=CC=CC=N3 (racemic) [rosiglitazone]
Method in brief: as §1

[19] = compound: CN1C2=C(C3=C1C(=O)N(N=C3)CC4=CC(=CC=C4)N)SC(=C2)S(=O)C
Method in brief: as §1

[20] = compound: CN1CCC(CNc2ccc3ncc(-c4cccc(OC(F)(F)F)c4)n3n2)CC1
Method in brief: as §1

UniProt P02786, sequence (P02786 whole entry, looked up): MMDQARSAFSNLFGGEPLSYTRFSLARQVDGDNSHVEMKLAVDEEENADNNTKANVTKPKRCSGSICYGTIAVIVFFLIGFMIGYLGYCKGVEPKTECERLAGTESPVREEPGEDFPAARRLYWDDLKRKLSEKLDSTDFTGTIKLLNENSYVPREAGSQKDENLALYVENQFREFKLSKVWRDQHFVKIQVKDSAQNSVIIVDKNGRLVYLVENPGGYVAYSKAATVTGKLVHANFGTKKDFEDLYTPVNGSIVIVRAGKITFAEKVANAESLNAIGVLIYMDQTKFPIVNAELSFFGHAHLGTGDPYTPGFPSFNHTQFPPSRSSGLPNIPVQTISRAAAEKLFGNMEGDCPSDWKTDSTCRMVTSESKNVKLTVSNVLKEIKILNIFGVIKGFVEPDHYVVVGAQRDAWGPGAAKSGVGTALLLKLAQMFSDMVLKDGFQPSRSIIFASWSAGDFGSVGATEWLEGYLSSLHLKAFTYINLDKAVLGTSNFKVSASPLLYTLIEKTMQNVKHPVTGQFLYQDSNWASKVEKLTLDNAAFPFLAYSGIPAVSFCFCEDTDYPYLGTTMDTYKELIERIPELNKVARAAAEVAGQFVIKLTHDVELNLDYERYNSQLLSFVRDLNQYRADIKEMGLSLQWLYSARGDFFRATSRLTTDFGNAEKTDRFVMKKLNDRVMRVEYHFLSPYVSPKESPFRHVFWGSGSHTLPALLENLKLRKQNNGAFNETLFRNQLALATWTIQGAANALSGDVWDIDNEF
UniProt Q16842, sequence (Q16842 whole entry, looked up): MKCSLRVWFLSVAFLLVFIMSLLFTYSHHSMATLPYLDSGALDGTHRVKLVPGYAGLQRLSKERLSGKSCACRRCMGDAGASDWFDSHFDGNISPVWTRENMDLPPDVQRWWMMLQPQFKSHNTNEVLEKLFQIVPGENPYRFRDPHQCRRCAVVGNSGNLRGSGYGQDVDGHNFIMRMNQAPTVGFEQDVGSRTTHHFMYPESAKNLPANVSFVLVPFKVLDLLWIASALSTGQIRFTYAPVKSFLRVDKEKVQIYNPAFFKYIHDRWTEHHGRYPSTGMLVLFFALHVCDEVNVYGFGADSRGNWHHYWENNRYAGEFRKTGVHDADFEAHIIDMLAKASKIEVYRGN
UniProt Q9UNH7, sequence (Q9UNH7 whole entry, looked up): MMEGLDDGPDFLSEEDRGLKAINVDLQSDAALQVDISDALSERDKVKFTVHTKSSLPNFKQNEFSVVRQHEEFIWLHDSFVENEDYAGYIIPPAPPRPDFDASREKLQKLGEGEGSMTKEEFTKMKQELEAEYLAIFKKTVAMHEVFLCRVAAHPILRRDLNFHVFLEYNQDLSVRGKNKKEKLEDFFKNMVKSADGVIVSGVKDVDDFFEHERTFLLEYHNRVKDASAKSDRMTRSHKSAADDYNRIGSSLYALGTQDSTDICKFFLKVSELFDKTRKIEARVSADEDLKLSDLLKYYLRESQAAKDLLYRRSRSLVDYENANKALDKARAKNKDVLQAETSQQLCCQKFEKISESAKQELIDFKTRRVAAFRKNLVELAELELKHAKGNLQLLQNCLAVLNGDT
UniProt P05455, sequence (P05455 whole entry, looked up): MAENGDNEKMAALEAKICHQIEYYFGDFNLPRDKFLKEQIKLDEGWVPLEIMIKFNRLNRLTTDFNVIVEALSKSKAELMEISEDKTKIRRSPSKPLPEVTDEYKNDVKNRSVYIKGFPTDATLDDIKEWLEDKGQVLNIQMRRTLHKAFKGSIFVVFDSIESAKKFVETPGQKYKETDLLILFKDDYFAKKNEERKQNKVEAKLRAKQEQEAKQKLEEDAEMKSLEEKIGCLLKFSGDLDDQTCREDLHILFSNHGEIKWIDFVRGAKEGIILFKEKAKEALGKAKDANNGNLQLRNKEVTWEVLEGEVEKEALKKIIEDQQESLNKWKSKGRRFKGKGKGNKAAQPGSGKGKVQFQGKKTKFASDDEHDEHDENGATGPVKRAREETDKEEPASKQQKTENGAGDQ
UniProt P53597, sequence (P53597 whole entry, looked up): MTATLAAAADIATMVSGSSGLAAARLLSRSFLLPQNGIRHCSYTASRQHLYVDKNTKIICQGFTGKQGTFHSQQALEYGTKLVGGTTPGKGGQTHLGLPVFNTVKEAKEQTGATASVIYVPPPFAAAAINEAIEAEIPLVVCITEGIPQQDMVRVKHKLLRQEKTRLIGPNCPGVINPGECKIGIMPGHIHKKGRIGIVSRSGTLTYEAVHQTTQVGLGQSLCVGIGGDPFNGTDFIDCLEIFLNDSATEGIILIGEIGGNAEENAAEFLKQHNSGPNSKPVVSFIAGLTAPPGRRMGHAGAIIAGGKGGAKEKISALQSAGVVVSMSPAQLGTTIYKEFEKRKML
UniProt O60264, sequence (O60264 whole entry, looked up): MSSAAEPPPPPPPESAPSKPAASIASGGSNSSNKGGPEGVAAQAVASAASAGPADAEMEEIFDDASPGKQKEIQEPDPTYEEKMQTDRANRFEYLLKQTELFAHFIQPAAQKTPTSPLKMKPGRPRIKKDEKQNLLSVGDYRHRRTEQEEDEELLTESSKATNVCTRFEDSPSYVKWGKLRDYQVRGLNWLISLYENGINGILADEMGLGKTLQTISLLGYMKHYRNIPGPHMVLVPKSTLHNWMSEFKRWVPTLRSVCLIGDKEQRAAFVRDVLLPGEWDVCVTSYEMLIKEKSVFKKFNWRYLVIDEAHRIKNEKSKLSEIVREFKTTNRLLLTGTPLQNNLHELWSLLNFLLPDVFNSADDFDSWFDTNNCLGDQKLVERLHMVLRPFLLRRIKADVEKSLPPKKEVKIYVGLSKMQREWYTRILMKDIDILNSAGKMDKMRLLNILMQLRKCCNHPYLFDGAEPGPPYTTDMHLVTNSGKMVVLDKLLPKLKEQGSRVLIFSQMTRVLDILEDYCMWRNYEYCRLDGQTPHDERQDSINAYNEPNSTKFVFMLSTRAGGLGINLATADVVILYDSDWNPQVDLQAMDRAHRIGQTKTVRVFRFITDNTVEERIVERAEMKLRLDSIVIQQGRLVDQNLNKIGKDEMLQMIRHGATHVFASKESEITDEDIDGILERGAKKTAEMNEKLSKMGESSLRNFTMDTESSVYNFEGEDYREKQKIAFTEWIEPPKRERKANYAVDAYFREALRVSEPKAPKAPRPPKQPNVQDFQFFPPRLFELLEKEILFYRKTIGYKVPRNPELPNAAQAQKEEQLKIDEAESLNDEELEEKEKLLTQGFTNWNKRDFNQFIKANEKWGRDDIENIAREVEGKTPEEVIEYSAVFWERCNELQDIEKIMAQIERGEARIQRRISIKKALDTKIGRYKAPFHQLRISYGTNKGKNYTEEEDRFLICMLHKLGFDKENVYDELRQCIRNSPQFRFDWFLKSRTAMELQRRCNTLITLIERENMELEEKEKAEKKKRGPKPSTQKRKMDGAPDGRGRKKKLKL
UniProt Q15526, sequence (Q15526 whole entry, looked up): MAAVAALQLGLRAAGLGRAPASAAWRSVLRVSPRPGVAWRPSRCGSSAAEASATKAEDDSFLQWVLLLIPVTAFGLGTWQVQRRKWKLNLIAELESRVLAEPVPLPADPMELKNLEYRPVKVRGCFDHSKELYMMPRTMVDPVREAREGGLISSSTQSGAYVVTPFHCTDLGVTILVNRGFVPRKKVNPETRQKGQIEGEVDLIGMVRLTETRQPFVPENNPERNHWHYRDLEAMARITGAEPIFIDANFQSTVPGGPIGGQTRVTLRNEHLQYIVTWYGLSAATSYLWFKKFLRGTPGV
UniProt P51692, sequence (P51692 whole entry, looked up): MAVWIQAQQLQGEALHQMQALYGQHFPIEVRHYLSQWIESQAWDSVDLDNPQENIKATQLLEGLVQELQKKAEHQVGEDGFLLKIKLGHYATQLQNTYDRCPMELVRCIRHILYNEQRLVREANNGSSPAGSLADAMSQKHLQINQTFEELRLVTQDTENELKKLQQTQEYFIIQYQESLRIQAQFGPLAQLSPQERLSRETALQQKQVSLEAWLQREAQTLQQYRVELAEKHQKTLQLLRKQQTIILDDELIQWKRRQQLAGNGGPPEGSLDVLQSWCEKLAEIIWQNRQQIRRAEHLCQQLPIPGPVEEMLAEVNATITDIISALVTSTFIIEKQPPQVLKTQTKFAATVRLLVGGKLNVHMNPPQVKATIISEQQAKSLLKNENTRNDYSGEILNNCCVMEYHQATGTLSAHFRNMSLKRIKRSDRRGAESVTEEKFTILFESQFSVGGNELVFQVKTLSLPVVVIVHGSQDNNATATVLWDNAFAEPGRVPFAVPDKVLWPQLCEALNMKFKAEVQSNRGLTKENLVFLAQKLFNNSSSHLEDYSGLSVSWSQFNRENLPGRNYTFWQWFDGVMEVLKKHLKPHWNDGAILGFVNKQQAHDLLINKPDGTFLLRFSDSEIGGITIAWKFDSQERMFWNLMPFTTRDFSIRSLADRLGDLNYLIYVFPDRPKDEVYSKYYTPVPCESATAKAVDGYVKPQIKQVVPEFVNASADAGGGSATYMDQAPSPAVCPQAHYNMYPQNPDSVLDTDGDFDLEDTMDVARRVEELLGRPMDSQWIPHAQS
UniProt O00193, sequence (O00193 whole entry, looked up): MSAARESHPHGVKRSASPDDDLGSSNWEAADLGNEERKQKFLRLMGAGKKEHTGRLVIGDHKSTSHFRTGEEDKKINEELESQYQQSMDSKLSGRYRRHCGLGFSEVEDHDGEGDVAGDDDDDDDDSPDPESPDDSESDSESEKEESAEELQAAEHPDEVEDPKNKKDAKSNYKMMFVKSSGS

Row | Target | log2 fold change [1] | log2 fold change [2] | log2 fold change [3] | log2 fold change [4] | log2 fold change [5] | log2 fold change [6] | log2 fold change [7] | log2 fold change [8] | log2 fold change [9] | log2 fold change [10] | log2 fold change [11] | log2 fold change [12] | log2 fold change [13] | log2 fold change [14] | log2 fold change [15] | log2 fold change [16] | log2 fold change [17] | log2 fold change [18] | log2 fold change [19] | log2 fold change [20]
1 | SUCLG1 (UniProt P53597) | -0.02 | -0.008 | -0.001 | 0.025 | -0.032 | 0.009 | 0 | -0.006 | -0.102 | 0.019 | 0.008 | -0.044 | 0.063 | 0.031 | -0.013 | -0.012 | -0.027 | 0.037 | -0.041 | -0.097
2 | SRC isoform 2 (UniProt P12931) | -0.006 | 0.022 | -0.016 | -0.06 | -0.075 | 0.068 | 0.069 | -0.06 | -0.091 | -0.01 | 0.079 | -0.03 | 0.108 | -0.16 | -0.101 | -0.066 | -0.032 | 0.029 | -0.002 | -0.149
3 | STAT3 (UniProt P40763) | 0.012 | 0.001 | -0.009 | -0.008 | 0.005 | 0.101 | 0.102 | 0.017 | 0.089 | 0.064 | -0.336 (active) | -0.767 (active) | 0.056 | 0.002 | -0.052 | -0.059 | 0.052 | 0.063 | -0.047 | -0.275 (active)
4 | ST3GAL2 (UniProt Q16842) | 0.064 | -0.054 | -0.216 | 0.066 | -0.012 | -0.032 | -0.013 | 0.212 | 0.078 | 0.112 | -0.28 | -0.562 (active) | -0.053 | -0.053 | -0.038 | 0.062 | 0.005 | 0.011 | -0.071 | -0.474 (active)
5 | SURF1 (UniProt Q15526) | 0.045 | -0.008 | -0.019 | 0.087 | -0.033 | 0.042 | 0.124 | -0.01 | -0.01 | 0.027 | -0.085 | -0.274 (active) | -0.055 | 0.012 | -0.013 | -0.059 | 0.013 | 0.035 | -0.016 | -0.311 (active)
6 | SMARCAD1 isoform 2 (UniProt Q9H4L7) | 0.028 | -0.072 | -0.026 | 0.064 | -0.028 | 0.192 | 0.101 | 0.035 | 0.127 | 0.089 | -0.085 | -0.378 (active) | 0.057 | 0.046 | -0.055 | -0.1 | 0.04 | 0.071 | -0.037 | -0.1
7 | SOAT1 (UniProt P35610) | 0.259 | -0.044 | 0.038 | -0.03 | 0.002 | -0.036 | -0.015 | -0.137 | 0.152 | 0.001 | -0.017 | 0.053 | -0.094 | 0.029 | 0.009 | 0.013 | -0.04 | -0.016 | -0.051 | -0.09
8 | SNX6 (UniProt Q9UNH7) | -0.04 | -0.016 | 0.019 | 0.021 | -0.025 | -0.003 | 0.076 | 0.006 | 0.077 | 0.079 | -0.142 | -0.047 | 0.117 | 0.015 | -0.141 | -0.131 | 0.005 | 0.08 | 0.016 | -0.77 (active)
9 | SSB (UniProt P05455) | -0.02 | 0.024 | -0.026 | 0.024 | 0.019 | -0.003 | 0.003 | 0.036 | -0.175 | 0.074 | -0.154 | -0.131 | 0.083 | -0.011 | 0.015 | 0.04 | -0.012 | 0.044 | -0.001 | -0.194
10 | SMARCA5 (UniProt O60264) | 0.042 | -0.041 | 0.038 | 0.014 | 0.107 | 0.085 | 0.129 | 0.032 | 0.149 | 0.109 | -0.242 | -0.333 | 0.045 | 0.092 | -0.088 | -0.06 | 0.053 | -0.003 | 0.121 | 0.076
11 | TIMM44 (UniProt O43615) | 0.048 | -0.028 | 0.091 | 0.074 | -0.052 | -0.002 | 0.12 | -0.096 | -0.013 | 0.055 | -0.412 (active) | -0.57 (active) | -0.004 | 0.057 | -0.006 | -0.091 | 0.012 | 0.036 | -0.056 | -0.886 (active)
12 | STAT5B (UniProt P51692) | -0.165 | -0.102 | 0.222 | 0.111 | 0.014 | 0.046 | 0.08 | 0.101 | 0.145 | 0.113 | -0.221 | -0.333 | 0.36 | 0.004 | -0.037 | 0.052 | 0.105 | -0.003 | -0.063 | -0.045
13 | SMAP (UniProt O00193) | -0.018 | -0.002 | -0.03 | 0.062 | -0.059 | -0.006 | 0.001 | -0.107 | -0.02 | 0.008 | -0.024 | 0.023 | -0.043 | 0.06 | -0.02 | 0.014 | -0.011 | -0.038 | -0.088 | -0.045
14 | SMAP2 (UniProt Q8WU79) | -0.033 | -0.063 | 0.016 | -0.054 | 0.029 | 0.058 | 0.055 | 0.043 | 0.04 | 0.052 | -0.054 | -0.3 (active) | 0.131 | 0.056 | -0.015 | -0.009 | 0.008 | 0.073 | -0.021 | 0.015
15 | SLC30A10 (UniProt Q6XR72) | 0.028 | -0.102 | 0.131 | 0.001 | -0.545 (active) | -0.031 | -0.073 | -0.086 | -0.002 | -0.025 | 0 | -0.052 | -0.052 | 0.045 | 0.023 | -0.244 | -0.028 | 0.039 | -0.087 | 0.044
16 | TFRC (UniProt P02786) | -0.008 | 0.023 | 0.02 | 0.026 | -0.067 | -0.002 | -0.007 | -0.026 | 0.004 | -0.015 | -0.589 (active) | -0.417 (active) | -0.035 | -0.009 | 0.051 | -0.005 | 0.004 | -0.007 | -0.033 | -0.289 (active)
